Bioassay records deposited in PubChem BioAssay by The Scripps Research Institute Molecular Screening Center.
PPARg SRC2 recr: PPARgamma-driven SRC-2 recruitment agonism; AID 1032; 200,000 tested, 0.34% active; activation, % at 8 µM; PPARgamma LBD-SRC-2 recruitment, biochemical; in the data active = activation above about 22%;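 note: 0% = vehicle and 100% = reference agonist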
Target sequence (P37231 whole entry, looked up, the tested form may be a part): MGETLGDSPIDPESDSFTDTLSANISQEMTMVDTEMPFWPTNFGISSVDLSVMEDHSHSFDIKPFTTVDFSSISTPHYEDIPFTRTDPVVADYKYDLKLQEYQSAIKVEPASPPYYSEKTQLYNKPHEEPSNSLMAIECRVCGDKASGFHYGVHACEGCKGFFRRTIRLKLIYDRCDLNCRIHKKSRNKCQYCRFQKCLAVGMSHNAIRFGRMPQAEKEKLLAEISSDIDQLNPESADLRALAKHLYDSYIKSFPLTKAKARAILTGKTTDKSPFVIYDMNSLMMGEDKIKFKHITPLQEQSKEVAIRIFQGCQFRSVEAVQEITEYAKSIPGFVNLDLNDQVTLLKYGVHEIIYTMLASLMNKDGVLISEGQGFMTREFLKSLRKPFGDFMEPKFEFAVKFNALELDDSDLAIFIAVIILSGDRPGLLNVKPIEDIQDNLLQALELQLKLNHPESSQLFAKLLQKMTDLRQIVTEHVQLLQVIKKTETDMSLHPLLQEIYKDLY
SRC3 TRFRET art: flags TR-FRET format artefacts in PPARgamma SRC-3 recruitment agonist screen. TR-FRET artefact counter-screen, PPARgamma/SRC-3 format; hits give high values. TR-FRET ratio at 8 µM. 99,000 tested, 0.39% active. AID 1048
PPARg SRC3 recr: agonists of human PPARgamma SRC-3 coactivator recruitment; biochemical PPARgamma/SRC-3 coactivator recruitment assay; activation, % at 8 µM; 200,000 tested, 0.26% active; in the data active = activation above about 23%;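 note: 0% = DMSO and 100% = reference agonist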
SRC2 TRFRET art: counter-screen for PPARgamma SRC-2 recruitment agonists: TR-FRET artefact. hits give high values. TR-FRET ratio at 8 µM. 200,000 tested, 0.4% active. AID 1049
PPARg SRC1 recr: agonists of human PPARgamma SRC-1 coactivator recruitment; activation, % at 8 µM; P37231; PPARgamma-SRC-1 coactivator recruitment biochemical assay; 200,000 tested, 0.41% active; AID 631; in the data active = activation above about 19%;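 note: 0% = DMSO and 100% = reference agonist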
SRC1 TRFRET art: flags TR-FRET format artefacts in PPARgamma SRC-1 recruitment agonist screen; TR-FRET ratio at 8 µM; AID 1051; 99,000 tested, 0.34% active; TR-FRET detection artefact counter-screen, emission ratio; hits give high values; in the data active = TR-FRET ratio above about 2300
* = called active by the depositor. Shown are actives, neighbours in structure and some others; about 0.9% of the full set was active somewhere. Cut-off read from the data, not from the text of the source, unless noted: active = TR-FRET ratio above about 2000; inactive = the rest.

COC(=O)c1cnn(-c2nc3c(C)cccc3s2)c1C was read as PPARg SRC2 recr -1, PPARg SRC3 recr -10, SRC2 TRFRET art 1578 and PPARg SRC1 recr 61*.
Screening O=C(CSc1ncccc1-c1nc2ccccc2[nH]1)N1CCc2ccccc21 returned PPARg SRC2 recr -8, SRC3 TRFRET art 3407*, PPARg SRC3 recr 2, SRC2 TRFRET art 2650*, PPARg SRC1 recr 5 and SRC1 TRFRET art 2802*.
CCc1ccc(NC(=O)C(=O)NNC(=O)COc2cccc(OC)c2)cc1 was read as PPARg SRC2 recr 2, SRC3 TRFRET art 1442, PPARg SRC3 recr 1, SRC2 TRFRET art 1476, PPARg SRC1 recr 5 and SRC1 TRFRET art 1669.
CCOC(=O)c1ccc(N2C(=O)C(CC(N)=O)N(CCc3ccc(OC)c(OC)c3)C2=S)cc1 (stereo not drawn) was read as PPARg SRC2 recr 0, SRC3 TRFRET art 1634, PPARg SRC3 recr 1, SRC2 TRFRET art 1681, PPARg SRC1 recr 4 and SRC1 TRFRET art 1709.
CCOC(=O)C1=C(C)OC(N)=C(C#N)C1c1cc2ccccc2nc1N1CCCCC1 (stereo not drawn) was read as PPARg SRC2 recr 15, PPARg SRC3 recr 26*, SRC2 TRFRET art 1713 and PPARg SRC1 recr 15.
Cc1cc(C)c2c(N)c3cccc(C)c3nc2n1 was read as PPARg SRC2 recr -11, SRC3 TRFRET art 1634, PPARg SRC3 recr -3, SRC2 TRFRET art 1659, PPARg SRC1 recr 6 and SRC1 TRFRET art 1889.
Screening CCC(OC(C)=O)c1cc2c(cc1[N+](=O)[O-])OCCO2 (stereo not drawn) returned PPARg SRC2 recr 0, SRC3 TRFRET art 1673, PPARg SRC3 recr 1, SRC2 TRFRET art 1426, PPARg SRC1 recr -9 and SRC1 TRFRET art 1654.
COC(=O)CNC(=O)COC(=O)Cc1ccc(Cl)cc1 was read as PPARg SRC2 recr 3, SRC3 TRFRET art 1570, PPARg SRC3 recr -2, SRC2 TRFRET art 1522, PPARg SRC1 recr 4 and SRC1 TRFRET art 1990.
`CCC(C)NC(=O)Cc1c(OC)ccc2cc(Br)ccc12` (stereo not drawn) gave PPARg SRC2 recr 14, SRC3 TRFRET art 1936, PPARg SRC3 recr 8, SRC2 TRFRET art 2014*, PPARg SRC1 recr 19 and SRC1 TRFRET art 2168.
Cc1cc2nc(-c3ccc(SCC(=O)N4CCc5ccccc54)nc3)[nH]c2cc1C was read as PPARg SRC2 recr -1, PPARg SRC3 recr 8, SRC2 TRFRET art 2115* and PPARg SRC1 recr 0.
Screening Cc1ccc2c(C(=O)N3CCN(c4ccccc4)CC3)cc(-c3cccnc3)nc2c1C returned PPARg SRC2 recr 2, SRC3 TRFRET art 1604, PPARg SRC3 recr -1, SRC2 TRFRET art 1394, PPARg SRC1 recr 13 and SRC1 TRFRET art 2369*.
Screening CC1(C)Cc2c(C#N)c(SCc3ccccc3)nc(N3CCOCC3)c2CO1 returned PPARg SRC2 recr 2, PPARg SRC3 recr -7, SRC2 TRFRET art 1710 and PPARg SRC1 recr 11.
Screening Cc1ccc2nc(SCC(=O)NCc3cccs3)c(C#N)cc2c1 returned PPARg SRC2 recr 1, PPARg SRC3 recr -6, SRC2 TRFRET art 1428 and PPARg SRC1 recr 42*.
Screening COCC(C)NC(=O)Cc1ccc(Cl)cc1 (stereo not drawn) returned PPARg SRC2 recr -8, SRC3 TRFRET art 1663, PPARg SRC3 recr 0, SRC2 TRFRET art 1688, PPARg SRC1 recr 2 and SRC1 TRFRET art 1721.
`Oc1c(Br)cc(Br)cc1C=NCc1ccc(F)cc1` gave PPARg SRC2 recr 7, SRC3 TRFRET art 1714, PPARg SRC3 recr 3, SRC2 TRFRET art 1663, PPARg SRC1 recr 21* and SRC1 TRFRET art 2042.
O=C(Nc1c2c(nn1-c1ccc(F)cc1)CS(=O)(=O)C2)c1ccc(S(=O)(=O)N2CCOCC2)cc1 was read as PPARg SRC2 recr 14, SRC3 TRFRET art 1790, PPARg SRC3 recr 9, SRC2 TRFRET art 1659, PPARg SRC1 recr 6 and SRC1 TRFRET art 1859.
For O=C(O)c1cccc(N/N=C/C2=C(Cl)c3cc(Cl)ccc3SC2)c1 the results were PPARg SRC2 recr 8, SRC3 TRFRET art 1561, PPARg SRC3 recr -4, SRC2 TRFRET art 1695, PPARg SRC1 recr 0 and SRC1 TRFRET art 1741.
Screening Cc1ccc(C)c(/C=N/n2cc(-c3ccccc3)[nH]c2=S)c1 returned PPARg SRC2 recr 5, SRC3 TRFRET art 1480, PPARg SRC3 recr 3, SRC2 TRFRET art 1728, PPARg SRC1 recr -3 and SRC1 TRFRET art 1705.
Screening Cn1cccc1CC(=O)N/N=C/C(Cl)=C/c1ccccc1 returned PPARg SRC2 recr -1, SRC3 TRFRET art 1886, PPARg SRC3 recr 7, SRC2 TRFRET art 1579, PPARg SRC1 recr 4 and SRC1 TRFRET art 2381*.
`Cc1ccc(C)c(SCC(=O)c2ccc[nH]2)c1` gave PPARg SRC2 recr 15, SRC3 TRFRET art 1726, PPARg SRC3 recr 4, SRC2 TRFRET art 1687, PPARg SRC1 recr 3 and SRC1 TRFRET art 1656.
Screening COc1ccc(C2=NN(C(=O)CSc3nc4ccccc4s3)C(c3ccc(OC)cc3)C2)cc1 (stereo not drawn) returned PPARg SRC2 recr -6, SRC3 TRFRET art 1447, PPARg SRC3 recr -2, SRC2 TRFRET art 1438, PPARg SRC1 recr 7 and SRC1 TRFRET art 1938.
CCOc1ccc(N(CC(=O)Nc2nccs2)S(=O)(=O)c2c(C)[nH]c(=O)[nH]c2=O)cc1 was read as PPARg SRC2 recr 5, SRC3 TRFRET art 1377, PPARg SRC3 recr 3, SRC2 TRFRET art 1716, PPARg SRC1 recr 7 and SRC1 TRFRET art 1767.
`O=C1C(=O)c2ccc(-c3ccccc3)cc2-c2ccccc21` gave PPARg SRC2 recr -3, PPARg SRC3 recr -3, SRC2 TRFRET art 1525 and PPARg SRC1 recr 1.
`Cc1cc2cc(CNC(=O)Nc3ccc(Cl)c(Cl)c3)ccc2n1C` gave PPARg SRC2 recr 10, SRC3 TRFRET art 1886, PPARg SRC3 recr 8, SRC2 TRFRET art 1781, PPARg SRC1 recr 7 and SRC1 TRFRET art 2614*.
CC(C)c1ccc(OCC(=O)NC(=S)Nc2ccc3c4c(cccc24)CC3)cc1 was read as PPARg SRC2 recr 7, PPARg SRC3 recr 6, SRC2 TRFRET art 1873 and PPARg SRC1 recr 22*.
CCn1c(SCC(=O)N2CCN(C(=O)c3ccco3)CC2)nnc1C(C)C was read as PPARg SRC2 recr 6, SRC3 TRFRET art 1587, PPARg SRC3 recr 1, SRC2 TRFRET art 1639, PPARg SRC1 recr 16 and SRC1 TRFRET art 1779.
For CCOc1ccc(NC(=S)N2CCn3c(nc4ccccc43)C2)cc1 the results were PPARg SRC2 recr 1, SRC3 TRFRET art 1458, PPARg SRC3 recr 2, SRC2 TRFRET art 1598, PPARg SRC1 recr -1 and SRC1 TRFRET art 1799.
Screening COc1ccccc1OC(C)C(=O)Nc1nc(-c2ccc(S(=O)(=O)N3CCOCC3)cc2)cs1 (stereo not drawn) returned PPARg SRC2 recr 9, PPARg SRC3 recr -12, SRC2 TRFRET art 2207* and PPARg SRC1 recr 5.
`CC(C)c1nnc(NC(=O)c2cccc(NC(=O)C(F)(F)F)c2)s1` gave PPARg SRC2 recr 7, SRC3 TRFRET art 1623, PPARg SRC3 recr 4, SRC2 TRFRET art 1976*, PPARg SRC1 recr 4 and SRC1 TRFRET art 1816.
